Measurements published in PubChem BioAssay (Tox21).
Values without a mark were called inactive. Entries that show only a call come without a potency. Activity calls are given as the source filed them. Calls follow the shape of the full dose curve.

test: G protein-coupled receptor (GPCR) small molecule agonists, calcium flux assay: HEK293 wild type cell line counter screen (AID 1920065); details: HEK293 WT calcium flux, fluorescence, agonist mode; series mostly up to 57.6 µM; activation: at the top concentration
Excerpt: U.S. Tox21 Program National Center for Advancing Translational Sciences [NCATS] Division of Preclinical Innovation [DPI] U.S. Environmental Protection Agency [EPA] National Institutes of Environmental Health Sciences [NIEHS] National Toxicology Program [NTP] U.S. Food and Drug Administration [FDA] Assay overview: The increased intracellular calcium release that occurred upon G protein-coupled receptor (GPCR) activation led to the frequent use of calcium flux assays to detect GPCR activation. For the purpose of studying and screening compounds that may activate GPCR, receptor-overexpressing models were typically generated using Hek293 wild-type (WT) cells. In order to eliminate the compounds that may have induced calcium release for non-specific activation, a counter-assay utilizing calcium flux on Hek293 WT cells was performed. The data were formulated in order to serve as a control for any calcium flux detection utilizing Hek293 cells with either GPCR overexpression or gene modification. The procurement of Hek293 WT cells from ATCC. Fluorescence intensity can be utilized to determine the activation of the compound in a calcium flux assay. As a counter control, this cell line was utilized to screen the Tox21 10K compound library.
Assay Protocol Summary: Hek293 cells were dispensed at 1500cells/4uL/well in 1536-well black wall/clear bottom plates using a multidrop dispenser. After the assay plates were incubated at a 37 C/5% CO2 incubator for 18 hours, 4 uL of Calcium Dye Solution was added to each well. The plates were incubated at 37 C for 1 hour. For agonist mode, 23 nL of compounds dissolved in DMSO, positive control (ATP) or DMSO only was transferred to the assay plate by a pin tool station. The fluorescence intensity in the plates was measured using FDSS 7000EX kinetic plate reader with a filter set of Ex/Em=480/540 for 3 min at 1 sec intervals. Each test compound was measured at 15 concentrations and in triplicates.

Structure (SMILES)	Potency	activation
C#CCOS(=O)OC1CCCCC1Oc1ccc(C(C)(C)C)cc1 (stereo not given)	inactive	–
CCn1cc[n+](C)c1C	inactive	–
CN(C)C(=O)C(c1ccccc1)c1ccccc1	inactive	–
NC(=O)CN1CCCC1=O	inactive	–
C=C(C#N)CCC#N	–	-0.047%
OCCCCO	inactive	–
OCC(O)CCl (stereo not given)	inactive	–
CCCCOP(=O)(CCCC)OCCCC	–	0.696%
CC(C)Nc1nc(Cl)nc(NC(C)C)n1	inactive	–
CCCCOC(=O)CCC(=O)OCCCC	–	0.0729%
C[C@]12CC[C@H](O)CC1=CC[C@@H]1[C@@H]2CC[C@]2(C)C(=O)CC[C@@H]12	inactive	–
c1ccc2c(c1)sc1ccccc12	inactive	–
CC1(C)C(C=C(Cl)Cl)C1C(=O)OC(C#N)c1ccc(F)c(Oc2ccccc2)c1 (stereo not given)	–	-0.149%
Cc1cccc([N+](=O)[O-])c1	inactive	–
[O]=[Cr][O][Cr]=[O]	–	0.591%
N#CCBr	–	0.54%
Cc1ccc2c(c1N)C(=O)c1ccccc1C2=O	inactive	–
c1ccc2sc(SNC3CCCCC3)nc2c1	inactive	–
ClCc1ccccc1	–	0.0591%
Nc1cccc(Cl)c1	inactive	–

Structure (SMILES)	Potency	activation
CCCCn1cc[n+](C)c1C	inactive	–
BrCCc1ccccc1	–	0.302%
CCC12COCN1COC2	inactive	–
O=C1CC(=O)NC(=O)N1	–	0.166%
ClCCN1CCOCC1	–	-1.25%
O=[N+]([O-])c1c(Cl)c(Cl)c(Cl)c(Cl)c1Cl	inactive	–
CCC1(c2ccccc2)CCC(=O)NC1=O (stereo not given)	–	-0.903% [at 26.5 µM]
Cc1cccc(N)c1C	inactive	–
O=C(O)c1nc(Cl)ccc1Cl	inactive	–
O=C(O)c1ccc(=O)[nH]c1	–	-0.212% [at 26.5 µM]
CNC(=O)NC(O)C(Cl)(Cl)Cl (stereo not given)	–	1.93% [at 26.5 µM]
CC(C)CCCCCOC(=O)c1ccccc1C(=O)OCCCCCC(C)C	–	1.18%
CCN(CC)C(=O)SCc1ccc(Cl)cc1	inactive	–
CCCC1CCCCN1 (stereo not given)	–	0.228% [at 26.5 µM]
CC(C)(C)CC(C)(C)c1ccc(O)cc1	inactive	–
O=NN1CCCCCC1	–	-0.473%
Nc1ccncc1	inactive	–
C=CCN1C[C@H](C)N([C@H](c2ccc(C(=O)N(CC)CC)cc2)c2cccc(OC)c2)C[C@H]1C	–	0.803% [at 26.5 µM]
O=P(OCCCl)(OCCCl)OCCCl	inactive	–
CC(C)=CC1C(C(=O)OCN2C(=O)C3=C(CCCC3)C2=O)C1(C)C (stereo not given)	inactive	–
